A short description of assay [1]: IUF_NPC2c_oligodendrocyte_migration_120hr: Leibniz Research Institute for Environmental Medicine (IUF) 120-hour Neural Progenitor Cell Migration Assay for Oligodendrocyte Migration (NPC2c) (AID 2284297).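 Also: O4-positive oligodendrocyte migration distance divided by radial glia migration distance.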 In outline:
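hNPC spheres (GW 16-19 cortex), PDL/laminin, DMEM/F12 3:1 + 1% N2, 37C. Dosing day 0–5, half feed day 3, DMSO ≤0.1%. Fixed 120 h; O4 ICC + Hoechst, HCI. Readout: mean oligodendrocyte distance from sphere edge / radial glia distance.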

The nature of assay [2]: IUF_NPC2a_radial_glia_migration_72hr: Leibniz Research Institute for Environmental Medicine (IUF) 72-hour Neural Progenitor Cell Migration Assay for Radial Glia Migration (NPC2a) (AID 2284299). In outline:
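Spheres of human primary neural progenitors migrate on poly-D-lysine/laminin under compound exposure at 37C, 5% CO2. The 72 h radial glia migration distance comes from brightfield images, measured manually.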

Assay [3] in a line: IUF_NPC2b_neuronal_migration_120hr: Leibniz Research Institute for Environmental Medicine (IUF) 120-hour Neural Progenitor Cell Migration Assay for Neuron Migration (NPC2b) (AID 2284300). In outline:
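hNPC spheres, PDL/laminin, DMEM:F12 3:1 + 1% N2, 37C/5% CO2; 7 concentrations + solvent control (DMSO ≤0.1%), 5 d exposure, half-feed day 3. Fix 120 h, TUBB3 ICC, HCI: mean neuron migration distance ÷ glia distance.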

Assay [4] in a line: IUF_NPC3_neuronal_differentiation_120hr: Leibniz Research Institute for Environmental Medicine (IUF) 120-hour Neuronal Differentiation Assay (NPC3) (AID 2284301). In outline:
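hNPC spheres, PDL/laminin, DMEM/F12 3:1 + 1% N2, 37C, 5% CO2; 7 concentrations + solvent control, 5 d exposure, half-change day 3. Fix 120 h; TUBB3/Hoechst ICC, CNN neuron calling; % neurons vs nuclei, DMSO-normalized.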

Assay [5] in a line: IUF_NPC4_neurite_length_120hr: Leibniz Research Institute for Environmental Medicine (IUF) 120-hour Neuronal Morphology Assay for Neurite Length (NPC4) (AID 2284302). A digest of the protocol: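 hNPC spheres (0.3 mm, fetal brain GW 16-19) on PDL/laminin, DMEM:F12 3:1 + 1% N2, 37C 5% CO2; 7 concs + solvent control, day 0-5, half medium change d3; fix 120 h, TUBB3 ICC, mean neurite length um vs DMSO.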

Assay [6] in a line: IUF_NPC5_oligodendrocyte_differentiation_120hr: Leibniz Research Institute for Environmental Medicine (IUF) 120-hour Oligodendrocyte Differentiation Assay (NPC5) (AID 2284304; active = hit-call score of the fitted dose curve at least 0.9, where 1 is the maximum;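 also: primary human fetal neural progenitor spheres plated to migrate and differentiate; share of O4-positive cells among Hoechst nuclei found by CNN image analysis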). A digest of the protocol:
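hNPC spheres, fetal cortex GW 16-19; PDL/laminin, DMEM:F12 3:1 + 1% N2, 37C/5% CO2; 7 concentrations + solvent control, 5 d exposure, half-change day 3. Readout: %O4+ of Hoechst+ nuclei in migration area, CNN classification; DMSO baseline.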

Assay [7] is described as follows: IUF_NPC4_neurite_area_120hr: Leibniz Research Institute for Environmental Medicine (IUF) 120-hour Neuronal Morphology Assay for Neurite Area (NPC4) (AID 2284305; active = hit-call score of the fitted dose curve at least 0.9, where 1 is the maximum). In outline:
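hNPC spheres on PDL/laminin, N2 medium, 37C/5% CO2; dosed day 0, half-medium refresh day 3; fixed 120 h; TUBB3/Hoechst ICC, high-content imaging; neurite area = mean pixels per neuron (nuclei excluded); DMSO baseline, max 0.1%.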

A short description of assay [8]: IUF_NPC2-5_cytotoxicity_72hr: Cytotoxicity Assessment at 72 hours in the Leibniz Research Institute for Environmental Medicine (IUF) Neural Progenitor Cell Migration and Differentiation Assay for Cytotoxicity (NPC2-5) (AID 2284306; active = hit-call score of the fitted dose curve at least 0.9, where 1 is the maximum;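 also: LDH release into supernatant measured by resorufin fluorescence marking membrane damage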). In outline: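 hNPC spheres (0.3 mm), PDL/laminin, DMEM/F12 3:1 + 1% N2; cpd from d0, 7 concs + SC, DMSO max 0.1%; half-medium refresh d3. Readout: supernatant LDH via resorufin fluorescence (RFU), 72 h; gain-of-signal fit.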

Assay [9] can be described thus: IUF_NPC2-5_cytotoxicity_120hr: Cytotoxicity Assessment at 120 hours in the Leibniz Research Institute for Environmental Medicine (IUF) Neural Progenitor Cell Migration and Differentiation Assay (NPC2-5) (AID 2284307; active = hit-call score of the fitted dose curve at least 0.9, where 1 is the maximum;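 as to AC50: LDH released into supernatant as membrane damage marker via resorufin fluorescence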). In outline: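 hNPC spheres on PDL/laminin, N2 medium, 37C; 7 concs + solvent control, DMSO ≤0.1%; 5-day exposure, half medium changed day 3. LDH in supernatant at 120 h, resazurin→resorufin fluorescence, gain-of-signal.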

The nature of assay [10]: IUF_NPC2-5_cell_number_120hr: Cell Number Assessment at 120 hours in the Leibniz Research Institute for Environmental Medicine (IUF) Neural Progenitor Cell Migration and Differentiation Assay (NPC2-5) (AID 2284308).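 Also: count of Hoechst-stained nuclei in migration zone around plated human neural progenitor spheres.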 In outline:
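Hoechst-stained nuclei within the migration area were counted by automated high content imaging after 120 h. Single hNPC spheres differentiated on poly-D-lysine/laminin in DMEM/F12 (3:1) with 1% N2, compound present throughout, DMSO ≤0.1%.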

Results filed as inconclusive are left out. The source made the active and inactive calls. The calls were made as follows, unless noted: active = hit-call score of the fitted dose curve at least 0.9, where 1 is the maximum; inactive = score below 0.9.

For the compound `COP(N)(=O)SC` (stereo not drawn), the outcome in [1], in assay [2], in assay [3], in assay [4], in assay [5] and in assay [6] was inactive. For the same compound, the result in assay [7], in assay [8], in assay [9] and in assay [10] was inactive.

As for `CCCCOC(=O)c1ccccc1C(=O)OCCCC`, the result in assay [1], in assay [2], in [3], in assay [4], in assay [5] and in [8] was inactive. Also, the result in assay [9] and in assay [10] was inactive.

One may read the AC50 as the concentration at which the activity in the assay is half-maximal. As for `COC(=O)N(OC)c1ccccc1COc1ccn(-c2ccc(Cl)cc2)n1`, the result in [1], in assay [3] and in assay [8] was inactive. For the same compound, the AC50 in assay [2] was 3440 nM (active); in assay [4], 49.7 nM (active); in assay [5] it was 328 nM (active); in assay [6], 2160 nM (active); in assay [7], 167 nM (active); in assay [9], 2120 nM (active). Besides, the concentration at half-maximal activity (AC50) in assay [10] was 3230 nM (active).

For `CC(C)(C)c1ccc(CSc2cnn(C(C)(C)C)c(=O)c2Cl)cc1`, the result in assay [1], in assay [2], in [3], in assay [4], in assay [5] and in assay [7] was inactive. Besides, the outcome in assay [8], in assay [9] and in [10] was inactive. In addition, the AC50 in assay [6] is 86.6 nM (active).

For `COP(=S)(OC)Oc1nc(Cl)c(Cl)cc1Cl`, the compound was classed as inactive in assay [1], in [2], in assay [3], in [4], in [5] and in assay [6]. In addition, the compound was classed as inactive in assay [9] and in assay [10].

For the compound `CO/C=C(/C(=O)OC)c1ccccc1Oc1cc(Oc2ccccc2C#N)ncn1`, the outcome in [1], in assay [2], in assay [3], in assay [4], in assay [5] and in assay [6] was inactive. In addition, the compound was called inactive in [7], in assay [8], in assay [9] and in assay [10].

With `CCCCC(CC)COC(=O)c1ccccc1C(=O)OCC(CC)CCCC` (stereo not drawn), the outcome in assay [1], in [2], in assay [3], in assay [4], in [5] and in [6] was inactive. The compound was classed as inactive in [8], in [9] and in [10].

`CCOC(=O)CC(SP(=S)(OC)OC)C(=O)OCC` (stereo not drawn): the call in [1], in assay [2], in assay [3], in assay [4], in [5] and in [7] was inactive. The call in assay [9] and in [10] was inactive.

The record behind these values is PubChem BioAssay (EPA / NIEHS).
